Laboratory results: PubChem BioAssay AID1159580 (chemical genetic matrix, 2015)
The campaign covered roughly 5,500 compounds. About 2,000 (36%) were called active. Roughly 18% stayed inconclusive and do not appear here. Rule as the data show it: active = normalized growth mostly below about 0.91 (no sharp cut-off); inconclusive = no clear call, values can overlap the other calls; inactive = mostly above about 0.92. This is one part of the list.

Experiment: chemical genetic growth profiling, strain panel (AID 1159580);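 also: tested at 20 µM; growth read once vehicle control cultures reached saturation at 30 °C; 1 = growth at the plate median or of vehicle wells; lower values mean less growth of the strain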
Settings: growth OD

Measured: normalized growth

NC[C@@H]1O[C@H](O[C@@H]2[C@@H](CO)OC(O[C@@H]3[C@@H](O)[C@H](N)C[C@H](N)[C@H]3O[C@H]3O[C@H](CO)[C@@H](O)[C@H](O)[C@H]3N)[C@@H]2O)[C@H](N)[C@@H](O)[C@@H]1O (stereo partly drawn)
inactive: S. cerevisiae deletion strains, locus YJR043C, strain POL32, stronger effect = lower value 0.936 | S. cerevisiae deletion strains, locus YJR066W, strain TOR1, stronger effect = lower value 0.945 | S. cerevisiae deletion strains, locus YKL009W, strain mrt4, stronger effect = lower value 0.982 | S. cerevisiae deletion strains, locus YKL068W, stronger effect = lower value 0.993 | S. cerevisiae deletion strains, locus YKL085W, strain MDH1 (second series), stronger effect = lower value 0.995 | S. cerevisiae deletion strains, locus YKL085W, strain MDH1, stronger effect = lower value 0.995 | S. cerevisiae deletion strains, locus YKL160W, strain elf1, stronger effect = lower value 0.996 | S. cerevisiae deletion strains, locus YKL190W, strain CNB1, stronger effect = lower value 0.988 | S. cerevisiae deletion strains, locus YKR001C, strain vps1, stronger effect = lower value 0.988 | S. cerevisiae deletion strains, locus YKR026C, strain gcn3, stronger effect = lower value 0.992 | S. cerevisiae deletion strains, locus YKR091W, strain srl3, stronger effect = lower value 0.989 | S. cerevisiae deletion strains, locus YLL001W, strain dnm1, stronger effect = lower value 0.985 | S. cerevisiae deletion strains, locus YLL026W, stronger effect = lower value 0.987 | S. cerevisiae deletion strains, locus YLL041C, strain sdh2, stronger effect = lower value 0.993 | S. cerevisiae deletion strains, locus YLR027C, strain aat2, stronger effect = lower value 0.987 | S. cerevisiae deletion strains, locus YLR039C, strain RIC1, stronger effect = lower value 0.983 | S. cerevisiae deletion strains, locus YLR058C, strain SHM2, stronger effect = lower value 0.978 | S. cerevisiae deletion strains, locus YLR102C, strain apc9, stronger effect = lower value 0.989 | S. cerevisiae deletion strains, locus YLR113W, strain HOG1, stronger effect = lower value 0.952 | S. cerevisiae deletion strains, locus YLR221C, strain rsa3, stronger effect = lower value 0.991 | S. cerevisiae deletion strains, locus YLR258W, strain gsy2, stronger effect = lower value 0.993 | S. cerevisiae deletion strains, locus YLR262C, strain YPT6 (second series), stronger effect = lower value 1.01 | S. cerevisiae deletion strains, locus YLR262C, strain YPT6, stronger effect = lower value 0.973 | S. cerevisiae deletion strains, locus YLR268W, strain sec22, stronger effect = lower value 0.986 | S. cerevisiae deletion strains, locus YLR320W, strain mms22, stronger effect = lower value 0.997 | S. cerevisiae deletion strains, locus YLR330W, strain CHS5, stronger effect = lower value 0.998 | S. cerevisiae deletion strains, locus YLR342W, strain FKS1 (second series), stronger effect = lower value 1.09 | S. cerevisiae deletion strains, locus YLR342W, strain FKS1, stronger effect = lower value 0.992 | S. cerevisiae deletion strains, locus YLR357W, strain rsc2, stronger effect = lower value 0.992 | S. cerevisiae deletion strains, locus YLR370C, strain arc18, stronger effect = lower value 0.992 | S. cerevisiae deletion strains, locus YLR371W, strain rom2, stronger effect = lower value 1 | S. cerevisiae deletion strains, locus YLR384C, strain iki3, stronger effect = lower value 0.99 | S. cerevisiae deletion strains, locus YLR418C, strain cdc73, stronger effect = lower value 1.01 | S. cerevisiae deletion strains, locus YML016C, strain PPZ1, stronger effect = lower value 0.992 | S. cerevisiae deletion strains, locus YML032C, strain rad52, stronger effect = lower value 0.98 | S. cerevisiae deletion strains, locus YML120C, strain ndi1, stronger effect = lower value 0.988 | S. cerevisiae deletion strains, locus YML124C, strain tub3, stronger effect = lower value 0.985 | S. cerevisiae deletion strains, locus YMR058W, strain fet3, stronger effect = lower value 0.988 | S. cerevisiae deletion strains, locus YMR078C, strain ctf18, stronger effect = lower value 0.989 | S. cerevisiae deletion strains, locus YMR125W, strain sto1, stronger effect = lower value 0.998 | S. cerevisiae deletion strains, locus YMR129W, stronger effect = lower value 0.998 | S. cerevisiae deletion strains, locus YMR205C, strain PFK2, stronger effect = lower value 0.994 | S. cerevisiae deletion strains, locus YMR223W, strain ubp8, stronger effect = lower value 1.01 | S. cerevisiae deletion strains, locus YMR231W, strain pep5, stronger effect = lower value 1 | S. cerevisiae deletion strains, locus YMR307W, strain GAS1, stronger effect = lower value 1.07 | S. cerevisiae deletion strains, locus YNL067W, strain RPL9B, stronger effect = lower value 0.97 | S. cerevisiae deletion strains, locus YNL071W, strain lat1, stronger effect = lower value 0.987 | S. cerevisiae deletion strains, locus YNL183C, strain NPR1, stronger effect = lower value 0.939 | S. cerevisiae deletion strains, locus YNL209W, strain ssb2, stronger effect = lower value 0.999 | S. cerevisiae deletion strains, locus YNL233W, strain BNI4, stronger effect = lower value 0.995 | S. cerevisiae deletion strains, locus YNL248C, strain rpa49, stronger effect = lower value 0.988 | S. cerevisiae deletion strains, locus YNL250W, strain rad50, stronger effect = lower value 0.991 | S. cerevisiae deletion strains, locus YNL271C, strain bni1, stronger effect = lower value 0.986 | S. cerevisiae deletion strains, locus YNL298W, strain CLA4, stronger effect = lower value 0.989 | S. cerevisiae deletion strains, locus YNL307C, strain MCK1, stronger effect = lower value 0.983 | S. cerevisiae deletion strains, locus YNL322C, strain KRE1 (second series), stronger effect = lower value 0.989 | S. cerevisiae deletion strains, locus YNR049C, strain mso1, stronger effect = lower value 0.993 | S. cerevisiae deletion strains, locus YNR052C, strain pop2, stronger effect = lower value 0.998 | S. cerevisiae deletion strains, locus YOL006C, strain TOP1, stronger effect = lower value 0.932 | S. cerevisiae deletion strains, locus YOL012C, strain htz1 1.06 | S. cerevisiae deletion strains, locus YOL147C, strain pex11, stronger effect = lower value 1 | S. cerevisiae deletion strains, locus YOR001W, strain rrp6, stronger effect = lower value 0.985 | S. cerevisiae deletion strains, locus YOR061W, strain CKA2, stronger effect = lower value 0.973 | S. cerevisiae deletion strains, locus YOR069W, strain VPS5, stronger effect = lower value 0.998 | S. cerevisiae deletion strains, locus YOR070C, strain gyp1, stronger effect = lower value 0.995 | S. cerevisiae deletion strains, locus YOR080W, strain dia2, stronger effect = lower value 0.989 | S. cerevisiae deletion strains, locus YOR083W, strain WHI5, stronger effect = lower value 0.993 | S. cerevisiae deletion strains, locus YOR106W, strain vam3, stronger effect = lower value 0.995 | S. cerevisiae deletion strains, locus YOR136W, strain idh2, stronger effect = lower value 0.98 | S. cerevisiae deletion strains, locus YOR144C, strain elg1, stronger effect = lower value 0.999 | S. cerevisiae deletion strains, locus YOR184W, strain ser1, stronger effect = lower value 0.972 | S. cerevisiae deletion strains, locus YOR231W, strain MKK1, stronger effect = lower value 0.965 | S. cerevisiae deletion strains, locus YOR265W, strain rbl2, stronger effect = lower value 0.992 | S. cerevisiae deletion strains, locus YOR270C, strain vph1, stronger effect = lower value 0.966 | S. cerevisiae deletion strains, locus YOR290C, strain snf2, stronger effect = lower value 0.989 | S. cerevisiae deletion strains, locus YOR316C, strain cot1, stronger effect = lower value 0.979 | S. cerevisiae deletion strains, locus YPL051W, strain arl3, stronger effect = lower value 0.989 | S. cerevisiae deletion strains, locus YPL078C, strain atp4, stronger effect = lower value 0.99 | S. cerevisiae deletion strains, locus YPL106C, strain sse1, stronger effect = lower value 0.967 | S. cerevisiae deletion strains, locus YPL240C, strain hsp82, stronger effect = lower value 0.997 | S. cerevisiae deletion strains, locus YPL241C, strain CIN2, stronger effect = lower value 0.998 | S. cerevisiae deletion strains, locus YPL256C, strain CLN2, stronger effect = lower value 0.968 | S. cerevisiae deletion strains, locus YPR119W, strain clb2, stronger effect = lower value 0.99 | S. cerevisiae deletion strains, locus YPR141C, strain kar3, stronger effect = lower value 0.988 | S. cerevisiae deletion strains, locus YPR163C, strain tif3, stronger effect = lower value 0.998 | S. cerevisiae deletion strains, locus YPR167C, strain met16, stronger effect = lower value 0.999 | S. cerevisiae deletion strains, strain wtn01, stronger effect = lower value 1.02 | S. cerevisiae strains, strain wild type, stronger effect = lower value 0.988
